Assay outcomes (PubChem)
Only a selection was taken, and hits are over-represented in it overall.
GluA2 TARP mod: GluA2-stargazin AMPA receptor complex modulation. O88602+P19491. 40,000 tested, 3.5% active. calls only at 30 µM. HEK293 GluA2+stargazin, membrane potential dye (FDSS), glutamate EC50; hits were called plate by plate, in both directions. AID 1259245;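 active = any of four per-well response measures lying three or more SD from its plate-wide compound average, in either direction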
GIRK2 act: GIRK2 channel activators by thallium flux. P48051. HEK293 GIRK2/NPY4 cells, thallium flux fluorescence. activation (% efficacy), % for hits at 37.5 µM. 34,000 tested, under 10 active;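 active = primary screen hit, no activity in plain HEK293 cells, and in GIRK2-only cells above 5% efficacy rising with concentration; inactive = the rest, including fluorescent compounds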;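 note: efficacy is normalized control-subtracted fluorescence 15 s after thallium addition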
Target sequence (P48051 whole entry, looked up): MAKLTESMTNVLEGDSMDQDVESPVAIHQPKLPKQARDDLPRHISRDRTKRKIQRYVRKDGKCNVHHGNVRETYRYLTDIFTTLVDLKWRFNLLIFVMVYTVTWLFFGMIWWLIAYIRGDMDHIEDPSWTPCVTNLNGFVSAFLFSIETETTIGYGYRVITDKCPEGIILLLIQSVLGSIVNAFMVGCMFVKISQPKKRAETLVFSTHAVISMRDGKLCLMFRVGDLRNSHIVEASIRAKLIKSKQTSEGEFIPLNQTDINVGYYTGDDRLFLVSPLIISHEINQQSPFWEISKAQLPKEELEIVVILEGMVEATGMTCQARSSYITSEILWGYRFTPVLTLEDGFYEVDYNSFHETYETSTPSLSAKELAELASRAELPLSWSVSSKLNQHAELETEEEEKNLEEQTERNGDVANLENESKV
* marks the source's active call; other numbers are inactive results; i = inactive; . = not tested or not shown; + = active, no number.

SMILES	GluA2 TARP mod	GIRK2 act
Cc1cc(NC(=O)CSc2nnc(N3CCN(C(=O)Cc4cccs4)CC3)s2)no1	+	i
Cc1cc(C)c2c(n1)nn1c(N3CCN(CCOc4ccc(Cl)cc4)CC3)cc(C)nc21	i	.
CC(=O)N1CCN(c2oc(-c3ccccc3C)nc2S(=O)(=O)c2ccc(C)cc2)CC1	+	i
C=CCN1C(=O)SC(CC(=O)Nc2ccc([N+](=O)[O-])cc2)C1=O (centres undefined)	+	i
Cc1nnc(NC(=O)Cc2csc(Nc3ccccc3)n2)s1	+	i
CN1C2=C(C(=O)CC(C)(C)C2)C(c2cc(Br)ccc2O)C2=C1CC(C)(C)CC2=O	+	.
Cc1ccc(OCC(O)Cn2c(N3CCCCC3)nc3c2c(=O)n(C)c(=O)n3C)cc1C (centres undefined)	i	.
Cc1cccc2sc(NC(=O)c3ccno3)nc12	i	i
O=C(c1nc2ccccc2s1)N1CCC(c2ccsc2)CC1	i	i
CCOC(=O)Nc1nc(CC(=O)NC2CCCCC2)cs1	.	i
O=C(COc1ccc(Cl)cc1Cl)Nc1cccc(N2CCCCC2=O)c1	i	i
Cc1cc(C(=O)NCC2CCN(C(=O)c3cc4ccccc4o3)CC2)c(C)o1	i	i
COc1ccc(OC)c(S(=O)(=O)NCCn2nc(-c3ccccc3)ccc2=O)c1	i	.
Cn1cccc1C(CNS(=O)(=O)c1ccc(F)c(Cl)c1)N1CCCCCC1 (centres undefined)	i	i
CC(C)N1CCc2c(sc(NC(=O)c3ccc([N+](=O)[O-])cc3)c2-c2nc3ccccc3s2)C1	+	.
Cc1nc(NCCNC(=O)Nc2ccc(C)c(F)c2)cc(-n2cccn2)n1	i	i
O=C(NCc1n[nH]c(=O)c2ccccc12)c1ccc(Cn2ccnc2)cc1	i	i
CCC1(C)CC(CCN(Cc2ccccc2F)C(C)=O)(c2ccccc2)CCO1 (centres undefined)	+	.
Cc1nn(-c2ccc(F)cc2)c2ncc(C(=O)NCCCn3ccnc3)c(Cl)c12	+	.
O=C(NCCC(O)c1cccs1)C1(c2ccc(Cl)cc2)CCCC1 (centres undefined)	+	i
O=c1oc(-c2cccnc2)nc2ccc(Br)cc12	i	i
COc1cc(N2CCN(S(=O)(=O)c3cccc(C)c3)CC2)nc(OC)n1	i	i
COc1ccc(S(=O)(=O)Nc2nc(C(=O)Nc3ccc(C(C)C)cc3)cs2)cc1	+	i
COc1ccc(/C=C2\SC(=S)N(c3cccc(C)c3C)C2=O)cc1OC	i	.
COc1ccc(NC(=O)Cn2c(C)cc(C)c(-c3nc(-c4ccc(Cl)cc4)no3)c2=O)cc1	i	.
SMILES	GluA2 TARP mod	GIRK2 act
COc1ccc2nc(-c3ccc(C)c(NS(=O)(=O)c4cc(C)ccc4OC)c3)cn2n1	.	i
CCOC(=O)N1CCC(NC(=O)C2CCN(c3cc(Sc4cc(C)ccc4C)ncn3)CC2)CC1	+	i
N#Cc1ccc(Cl)cc1NC(=O)C(=O)N1CCN(c2ccc(F)cc2)CC1	i	.
COc1ccccc1C(=O)N(CCc1cccs1)c1nc2ccc(S(C)(=O)=O)cc2s1	+	i
O=C(Nc1nc2ccc([N+](=O)[O-])cc2s1)c1ccc(S(=O)(=O)N2CCCCC2)cc1	i	.
CCOc1ccccc1C(=O)NC1CC(=O)N(c2ccc(C)c(C)c2)C1 (centres undefined)	+	.
O=C(NCC(c1ccsc1)N1CCCC1)c1ccc(Br)o1 (centres undefined)	i	i
Cc1ccc(Cn2c(=O)c3c(nc4oc(-c5ccc(F)cc5)cn43)n(C)c2=O)cc1	+	i
Cn1nc(-c2cccc(NS(=O)(=O)c3cccc([N+](=O)[O-])c3)c2)ccc1=O	i	i
COc1cccc(NC(=O)C(C)Sc2nnnn2-c2ccc(C)cc2)c1 (centres undefined)	i	.
COc1ccc(-n2nc3c(c2NC(=O)C(=O)NCc2ccco2)CS(=O)(=O)C3)cc1	+	i
COc1ccc(CNC(=O)CSc2nccnc2N2CCN(c3ccccc3)CC2)cc1	.	i
COc1ccc(S(=O)(=O)Nc2nc(CCC(=O)Nc3nnc(C)s3)cs2)cc1	+	i
CCOc1ccc(-n2nnnc2SC(C)C(=O)Nc2cccc(C(C)=O)c2)cc1 (centres undefined)	+	.
COc1ccc(S(=O)(=O)NCc2nnnn2-c2ccc(F)cc2)cc1	+	.
COc1cccc(OCCOCC(O)CN2CCN(c3ccccc3F)CC2)c1 (centres undefined)	+	.
Cn1c(=O)n(CC(=O)NCc2ccco2)c(=O)c2c(N3CCN(C(=O)C4CC4)CC3)ccnc21	i	.
O=C(NCc1cccc2ccccc12)N(Cc1ccccn1)Cc1ccco1	.	i
COc1cc(C)ccc1OCC(=O)NCCOc1ccc2nnc(-c3ccccc3)n2n1	i	i
O=S(=O)(N1CCOCC1)n1nnc2ccccc21	i	i
COc1cc([N+](=O)[O-])cc2sc(NC(=O)c3ccc(S(=O)(=O)N(C)C4CCCC4)cc3)nc12	+	.
CC(C)NC(=O)CSc1nnc2n(Cc3ccccc3)c(=O)c3ccc(C(=O)NC(C)C)cc3n12	+	i
CCc1ccc(Oc2cc(N3CCC(C(=O)NCc4ccc(F)c(Cl)c4)CC3)ncn2)cc1	+	i
O=C(NCc1cccs1)C(=O)NCC1CCN(Cc2cccs2)CC1	i	i
COc1ccc(C)c2sc(N(CCN3CCOCC3)C(=O)c3ccc(Br)s3)nc12	+	.
SMILES	GluA2 TARP mod	GIRK2 act
CC(C)(C)N1CC(c2nc3ccccc3n2CCOc2ccc(Cl)cc2)CC1=O (centres undefined)	i	.
CC(C)(C)C(=O)Nc1sc2c(c1C#N)CCN(Cc1ccccc1)C2	+	i
COc1ccc(C(=O)C2C(=O)N(c3ccccc3)N=C2C)cc1OC (centres undefined)	i	i
CCCOc1ccc(-c2csc(NC(=O)c3ccno3)n2)cc1	i	i
CC(C)Sc1ccc(CC(=O)N2CCC(c3nnc(C(C)C)o3)CC2)cc1	+	i
COc1ccc(S(=O)(=O)NCCOc2ccc(-c3ccc(C)cc3)nn2)cc1OC	i	i
Cc1ccc2nc3c(cc(C(=O)NCCN4CCOCC4)n3C)c(=O)n2c1	i	i
COc1cc(/C=C2\SC(=S)N(c3cccc(F)c3)C2=O)cc(OC)c1OC	i	.
CC(C)(Oc1ccc(Cl)cc1)C(=O)Nc1ccc(CC(=O)NCC(F)(F)F)cc1	.	i
COc1cccc(N2CC(C)Cn3c2nc2c3c(=O)n(CC(C)C)c(=O)n2C)c1 (centres undefined)	i	.
O=C(NCCOc1ccc(F)cc1)c1ccccc1Cl	i	i
CC1CC(=O)Nc2c1c(NC(=O)C1CC(=O)N(c3ccc(F)cc3)C1)nn2C (centres undefined)	i	i
CN(C)CCNC(=O)C(=O)Nc1ccc([N+](=O)[O-])cc1	i	.
O=C(NCc1n[nH]c(=O)c2ccccc12)c1ccc(=O)[nH]c1	i	i
O=S(=O)(NCCN1CCC(c2cccs2)CC1)c1ccc(C(F)(F)F)cc1	i	i
Cc1nnsc1C(=O)Nc1ccc2c(c1)N(C(=O)C1CC1)CC2	i	i
Cc1c(C)n2c3c(=O)n(Cc4cccc(Cl)c4)c(=O)n(C)c3nc2n1CCN(C)C	+	i
COc1cc(/C=C2\Oc3cc(O)ccc3C2=O)cc(OC)c1OC	+	.
Cc1cc(=O)oc2cc(OCC(=O)c3ccc(Cl)c(Cl)c3)ccc12	i	.
Cc1ccc(C)c(Sc2cc(N3CCC(C(=O)NCC(C)C)CC3)ncn2)c1	i	i
